Among the data in PubChem BioAssay are inhibition values, retold here.

By inhibition is commonly meant the drop in the measured response relative to a control, in per cent.

Calls of active or inactive are those of the source. How the calls were made is not given here.

The target of this assay is Pantothenate synthetase (Mycobacterium tuberculosis (strain ATCC 25618 / H37Rv)) (UniProt P9WIL5). The assay is described as follows: Coupled enzyme confirmation of inhibitors against recombinant Mtb PanC (AID 375).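 Further: 0% = full reaction with vehicle and 100% = no enzyme background.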 The note with it: coupled enzyme assay; at 10 µM, stronger effect = higher value.
Chain of Pantothenate synthetase (Mycobacterium tuberculosis (strain ATCC 25618 / H37Rv)) (P9WIL5 whole entry, looked up): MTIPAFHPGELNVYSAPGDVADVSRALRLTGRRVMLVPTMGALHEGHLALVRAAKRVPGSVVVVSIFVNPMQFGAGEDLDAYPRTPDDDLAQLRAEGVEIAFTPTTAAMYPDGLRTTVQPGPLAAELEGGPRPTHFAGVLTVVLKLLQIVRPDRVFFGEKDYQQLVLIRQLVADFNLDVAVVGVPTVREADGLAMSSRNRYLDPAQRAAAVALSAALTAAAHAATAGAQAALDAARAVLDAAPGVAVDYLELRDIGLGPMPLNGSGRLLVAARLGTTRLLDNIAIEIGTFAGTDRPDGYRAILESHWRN
Regarding `COc1cc(C)c(Br)cc1S(=O)(=O)N1CCOCC1`, the inhibition is 2% (inactive). Turning to `CC(Sc1nnc(-c2cc3ccccc3o2)n1-c1ccccc1)C(=O)O` (centres undefined), the inhibition was 12% (inactive). The value for `NC(=O)C1CCN(CC(=O)N2c3ccccc3CCc3ccccc32)CC1` was 0% (inactive); that for `COC(=O)c1sccc1NC(=O)c1csc(C)c1` was 6% (inactive).
